# Compounds with a hit are over-represented: about 5.9% of the library has one in this group of screens.
# Gal4-VP16 FLuc = inhibits Gal4-VP16 luciferase reporter, ROR gamma counter-screen; Drosophila S2 Gal4-VP16 UAS-luciferase, luminescence, 20 h; Potency, µM (highest dose often 53.6 µM), usual class: inhibitors; 310,000 tested, 3.5% active; AID 2546;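 also: Gal4-VP16 expression switched on by copper sulfate through the metallothionein promoter; nearly all actives have a fitted effect of over 50% in size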
# RORg inh = blocks mouse ROR gamma transcriptional activity; P51450; Drosophila S2 Gal4-RORgamma UAS-luciferase reporter, 20 h; Potency, µM (titrated, usually from 53.6 µM), most hits filed as inhibitors; 310,000 tested, 5.4% active; AID 2551; also: nearly all actives have a fitted effect of over 60% in size
# Target sequence (P51450 whole entry, looked up, the tested form may be a part): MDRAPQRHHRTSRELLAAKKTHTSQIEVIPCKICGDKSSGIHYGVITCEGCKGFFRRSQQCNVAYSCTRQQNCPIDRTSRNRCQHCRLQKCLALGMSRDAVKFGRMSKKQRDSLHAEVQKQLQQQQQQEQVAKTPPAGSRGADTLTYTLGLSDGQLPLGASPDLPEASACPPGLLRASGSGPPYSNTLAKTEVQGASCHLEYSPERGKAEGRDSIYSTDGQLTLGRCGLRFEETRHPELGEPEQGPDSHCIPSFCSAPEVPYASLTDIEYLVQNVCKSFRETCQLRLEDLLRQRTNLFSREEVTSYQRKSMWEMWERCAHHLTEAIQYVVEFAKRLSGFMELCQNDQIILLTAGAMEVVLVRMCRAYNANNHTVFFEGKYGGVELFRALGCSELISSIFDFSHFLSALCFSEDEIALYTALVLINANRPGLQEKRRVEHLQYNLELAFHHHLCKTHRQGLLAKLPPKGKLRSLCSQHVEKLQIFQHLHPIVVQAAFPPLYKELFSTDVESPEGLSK
#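 Read-out: Photinus luciferase luminescence; inhibitors lower reporter signal. Insect Schneider cells with Gal4-ROR gamma fusion under metallothionein promoter, UAS reporter; 700 uM final copper sulfate induction, 20 hr, ambient temperature.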
# GLP-1R inv ag = inverse agonists of human GLP-1 receptor. 410,000 tested, 1.6% active. AID 624417. Potency, µM (series often up to 38.3 µM), usual class: inhibitors. P43220. HEK293 GLP-1R CRE-luciferase, luminescence, 24 h; GLP-1R form is constitutively active; also: nearly all actives have a fitted effect of over 55% in size
#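 HEK293 cells stably co-expressing a cAMP-responsive luciferase reporter and constitutively active GLP-1R were seeded, incubated 12 h, then exposed to compounds for 24 h at 37 C. Luminescence was read 12 min after detection reagent; inverse agonists lower signal.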
# GLP1R ag = activates the human GLP-1 receptor; P43220; HEK293 GLP-1R CRE-luciferase, luminescence, 4-6 h; cells express a hypersensitive GLP-1R form; Potency, µM (highest dose often 45.6 µM), actives largely listed as activators; 380,000 tested, 0.007% active
# GLP1R cytotox = cytotoxicity counter-screen for GLP-1 receptor inverse agonists; HEK293 cAMP-luciferase reporter cells, luminescence, 24 h; Potency, µM (top dose mostly 38.3 µM), most hits filed as inhibitors; 410,000 tested, 0.13% active; AID 624418;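 also: loss of luciferase light is scored as toxicity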
#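 Quantitative HTS format, 1536 wells, 200 cells/uL seeded. Compounds: 23 nL, 24 h, 37 °C. Detection: luciferase reagent, luminescence at 12 min RT; decreased signal taken as cytotoxic.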
# A number is an active result; 0 = inactive; ? = inconclusive; - = no result given; [ ] = dose if it differs, or a comment. Calls follow the shape of the dose curve; as a rule, active = well fitted curve in the direction sought with a large enough effect; inconclusive = small, poorly fitted or top-dose-only effect, or another doubt; inactive = no such curve, though single readings can be large; an effect the other way counts as inactive or inconclusive.
SMILES,Gal4-VP16 FLuc,RORg inh,GLP-1R inv ag,GLP1R ag,GLP1R cytotox
CCOc1ccccc1N1CCN(C(=S)NCc2ccc(Cl)cc2)CC1,0,0,11µM,0,0
c1ccc(-c2nc(-c3cccs3)[nH]c2-c2ccccc2)cc1,0,10µM,0,0,0
Nc1ccccc1SCc1csc(-c2ccc(Cl)cc2)n1,0,0,10µM,0,0
O=[N+]([O-])c1ccc(-c2cn(-c3ccccc3)c(=S)[nH]2)cc1,?,?,0,0,0
CN1CCN(c2nc(-c3ccc(Br)cc3)nnc2-c2ccccc2)CC1,0,?,8.9µM,0,0
CCC/C=N/NC(=O)c1ccccc1O,0,10µM,0,0,0
N#CC(c1ccc([N+](=O)[O-])cc1)C(CC(=O)c1ccccc1)c1ccccc1 (stereo not drawn),-,-,11µM,0,0
Cn1c(/C=N/NC(=O)c2ccccc2Br)nc2ccccc21,0,0,0,0,0
Nc1nc(NC(=O)C(Cl)(Cl)Cl)nn1-c1ccccc1,?,12.6µM,0,0,?
CCNc1ncc2nc(CCc3ccccc3)c(=O)n(Cc3ccc(F)cc3)c2n1,0,0,-,-,-
CC1CCN(C(=S)NC(=O)c2ccc(C(C)(C)C)cc2)CC1,-,-,8.91µM,0,?
C=CCNc1nc(-c2c(C)nc3sccn23)cs1,0,?,0,0,0
O=C(Nc1cccc(S(=O)(=O)Nc2ccc(Cl)cc2)c1)c1ccc(Cl)nc1,3.2µM,?,?,0,?
O=C(c1ccc([N+](=O)[O-])s1)N1CCN(c2ccccc2)CC1,0,25.1µM,0,0,0
CC1CCc2c(sc3nc(C(C)(C)C)nc(N4CCN(C(=O)CCl)CC4)c23)C1 (stereo not drawn),13µM,13µM,?,0,?
CCCCC(=O)NC(=S)Nc1cc([N+](=O)[O-])ccc1OC,0,10µM,0,0,0
CC(=O)c1cccc(NC(c2ccc(F)cc2)c2nnc(-c3ccccc3)o2)c1 (stereo not drawn),-,-,?,0,0
CCc1cccc(C)c1NC(=O)CCCSc1nc2ccccc2s1,0,0,?,0,0
COc1cccc(COCCN2CCN(S(=O)(=O)c3ccccc3)CCC2=O)c1,0,0,-,-,-
N#Cc1cc(-c2ccccc2)[nH]c1-c1nccc2ccccc12,?,10µM,?,0,0
O=C1c2cccc3c([N+](=O)[O-])ccc(c23)C(=O)N1c1ccccn1,0,0,?,0,0
O=C(NC(=S)NCC1CCCO1)c1ccccc1[N+](=O)[O-] (stereo not drawn),0,10µM,0[7.66 µM],0,0[7.66 µM]
O=C(O)COc1ccccc1C1Nc2ccccc2-c2nnc(SCc3ccc(Cl)cc3)nc2O1 (stereo not drawn),-,-,0,-,0
CCOc1cc(NC(=S)NCC2CCCO2)c(OCC)cc1NC(=O)c1ccccc1F (stereo not drawn),7.9µM,3.2µM,?,0,?
Cc1nc2ncnn2c(N2CCN(C(c3ccccc3)c3ccccc3)CC2)c1C,0,?,0,0,0
SMILES,Gal4-VP16 FLuc,RORg inh,GLP-1R inv ag,GLP1R ag,GLP1R cytotox
COc1ccc(C(=O)c2oc3ccccc3c2NC(=O)COc2c(C)cc(C)cc2C)cc1,-,-,0,0,0
CCn1c(CCn2c3ccccc3c3ccccc32)n[nH]c1=S,6.31µM,5.62µM,0,0,?
NC(C(=O)O)c1nn[nH]n1 (stereo not drawn),0,0,-,-,-
COc1ccc(CCNC(=O)CSc2cn(CCNC(=O)c3cccc(C(F)(F)F)c3)c3ccccc23)cc1OC,-,-,?,0,0
CCc1ccccc1NC(=O)Nc1ccc2snnc2c1,-,-,?,0,0
Cn1c(NC(=O)c2ccc(Br)o2)cc(=O)n(C)c1=O,0,12.6µM,0,0,0
CC(C)Cn1nc(C(=O)N2CCc3ccccc32)c2ccccc2c1=O,-,-,11µM,0,0
CN(c1ccccc1)S(=O)(=O)c1ccc(Cl)c(C(=O)Nc2nc3ccccc3[nH]2)c1,7.08µM,3.98µM,0,0,0
C[C@H](NC(=O)c1nc[nH]c1C(=O)NC(c1ccccc1)c1ccccc1)C(=O)OC(C)(C)C,4.5µM,2.5µM,5.6µM,0,0
COc1ccc(C(=O)N/N=C/c2ccccn2)cc1OC,?,?,0[7.66 µM],0,0[7.66 µM]

# Source: PubChem BioAssay (National Center for Advancing Translational Sciences (NCATS))
